Drawing on article PMC5515408, “Sequence-specific DNA binding by MYC/MAX to low-affinity non-E-box motifs”, this text covers binding signal for 55 sequences.

In all, about 5,000 sequences were measured (“log2 normalized fluorescence”: median about 0.089, highest 2% from about 0.81 on). This excerpt belongs to a sample that is enriched for the highest values.

MYC (p64);MAX (p21), in MYC:MAX, sequence (P01106 16-454, chain 1 of 2): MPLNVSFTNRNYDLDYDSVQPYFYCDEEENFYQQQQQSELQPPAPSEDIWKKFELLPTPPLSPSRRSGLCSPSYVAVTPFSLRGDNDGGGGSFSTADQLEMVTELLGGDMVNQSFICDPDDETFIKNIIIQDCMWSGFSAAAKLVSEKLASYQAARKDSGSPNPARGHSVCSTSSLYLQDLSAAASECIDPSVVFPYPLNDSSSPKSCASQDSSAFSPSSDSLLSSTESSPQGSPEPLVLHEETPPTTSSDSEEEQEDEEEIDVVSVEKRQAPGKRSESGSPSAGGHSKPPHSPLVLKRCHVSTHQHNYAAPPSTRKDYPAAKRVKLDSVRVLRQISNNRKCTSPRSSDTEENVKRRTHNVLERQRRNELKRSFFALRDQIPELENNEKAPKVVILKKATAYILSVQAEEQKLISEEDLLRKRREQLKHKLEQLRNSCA
MYC (p64);MAX (p21), in MYC:MAX, sequence (P61244 other isoform, or with tags, fused parts or gaps |, chain 2 of 2): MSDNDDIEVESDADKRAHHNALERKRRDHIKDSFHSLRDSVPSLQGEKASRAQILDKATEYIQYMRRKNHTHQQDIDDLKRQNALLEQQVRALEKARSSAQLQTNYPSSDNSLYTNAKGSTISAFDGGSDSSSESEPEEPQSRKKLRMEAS

This assay has as its target MYC (p64);MAX (p21), in MYC:MAX (human;human, UniProt P01106-1;P61244-2 1-439;1-151, |). As to the kind of experiment: protein-binding microarray (anti-MAX antibody); PBM: 15 mM Tris-HCl pH 7.5, 100 mM KCl, 0.075% NP40, 7.5 mM beta-mercaptoethanol, 375 ng/ul BSA, 8 ng/ul poly(dA-dT):(dA-dT), 550 ng complex, 60 min, room tempe; high values mean tight binding. To be noted: protein: recombinant;recombinant; tags: 6xHis;6xHis; copies: 1;1; label: 3' end of printed strand (linker) attached to glass slide; dsDNA, one strand shown. The procedure, abridged:
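For each of ~5000 unique double-stranded 12-nt sequences, spotted in triplicate on a custom Agilent glass array, binding of His-tagged human MYC:MAX or MAX:MAX dimers is reported as log2 normalized fluorescence. The dimers (550 ng, E. coli-expressed) were incubated for 60 min at room temperature in Tris-KCl buffer, pH 7.5, with NP40, BSA and poly(dA-dT) competitor. Detection used anti-MAX and secondary antibodies with a 543 nm scan.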
With “CCGGCTGATATGACGTATTAATAGCTAAGATTACTATATCGACG”, the binding signal was 0.0181 log2 normalized fluorescence. In the case of “CCGGCGGACACGTGGAGTTAATAGCTAAGATTACTATATCGACG” it was 0.745 log2 normalized fluorescence. In the case of “CCGGCTGAAACGTTGTATTAATAGCTAAGATTACTATATCGACG” it was 0.435 log2 normalized fluorescence; in that of “CCGGCCAACACGTTGTATTAATAGCTAAGATTACTATATCGACG”, 0.669 log2 normalized fluorescence; in that of “CCGGCTGAACTCGCGTATTAATAGCTAAGATTACTATATCGACG”, 0.276 log2 normalized fluorescence. Regarding “CCGGCTGAGGGGGAGTATTAATAGCTAAGATTACTATATCGACG”, the binding signal is 0.823 log2 normalized fluorescence. In the case of “CCGGCGAACACGTGGTATTAATAGCTAAGATTACTATATCGACG” it was 0.76 log2 normalized fluorescence; in that of “CCGGCTGAACAAGTGTATTAATAGCTAAGATTACTATATCGACG”, 0.224 log2 normalized fluorescence; in that of “CCGGCTGAATGTTGGTATTAATAGCTAAGATTACTATATCGACG”, 0.176 log2 normalized fluorescence.

In the case of “CCGGCTGATACAGTGTATTAATAGCTAAGATTACTATATCGACG”, the binding signal is 0.0568 log2 normalized fluorescence. In the case of “CCGGCTGACCTATGGTATTAATAGCTAAGATTACTATATCGACG” it was 0.108 log2 normalized fluorescence; in that of “CCGGCTGACACGTGTGGTTAATAGCTAAGATTACTATATCGACG”, 0.792 log2 normalized fluorescence; in that of “CCGGCTAGCACGTGTTTTTAATAGCTAAGATTACTATATCGACG”, 0.813 log2 normalized fluorescence.

Turning to “CCGGCTGGCACGTGGTGTTAATAGCTAAGATTACTATATCGACG”, the binding signal was 0.954 log2 normalized fluorescence. To “CCGGCTGACACGTTAGATTAATAGCTAAGATTACTATATCGACG” belongs 0.482 log2 normalized fluorescence; to “CCGGCCAACACGTGGTATTAATAGCTAAGATTACTATATCGACG”, 0.937 log2 normalized fluorescence.

Regarding “CCGGCTTACACGTGGGATTAATAGCTAAGATTACTATATCGACG”, the binding signal is 0.81 log2 normalized fluorescence.

Regarding “CCGGCATGCACGTGGTATTAATAGCTAAGATTACTATATCGACG”, the binding signal is 0.877 log2 normalized fluorescence. As for “CCGGCTGACGCTTTGTATTAATAGCTAAGATTACTATATCGACG”, the binding signal was 0.148 log2 normalized fluorescence.

As to “CCGGCCGTCACGTGGTATTAATAGCTAAGATTACTATATCGACG”, the binding signal is 0.809 log2 normalized fluorescence. Consider “CCGGCTGACACGTGTTTTTAATAGCTAAGATTACTATATCGACG”, for which the binding signal was 0.847 log2 normalized fluorescence. In the case of “CCGGCTGACCCTTGATATTAATAGCTAAGATTACTATATCGACG”, the binding signal was 0.0562 log2 normalized fluorescence. To “CCGGCTGAAAGAGTGTATTAATAGCTAAGATTACTATATCGACG” belongs 0.0309 log2 normalized fluorescence. Take “CCGGCTGAACGCGTGTATTAATAGCTAAGATTACTATATCGACG”: the binding signal is 0.587 log2 normalized fluorescence. On to “CCGGCTGACACGTGTCCTTAATAGCTAAGATTACTATATCGACG”, for which the binding signal was 0.926 log2 normalized fluorescence.

Take “CCGGCTACTACGTGGTATTAATAGCTAAGATTACTATATCGACG”: the binding signal was 0.34 log2 normalized fluorescence. With “CCGGCTGCCACGTCGTATTAATAGCTAAGATTACTATATCGACG”, the binding signal is 0.37 log2 normalized fluorescence. To “CCGGCTGACACGTGAGATTAATAGCTAAGATTACTATATCGACG” belongs 0.826 log2 normalized fluorescence.

“CCGGCTGAACTCGAGTATTAATAGCTAAGATTACTATATCGACG”: the binding signal was 0.253 log2 normalized fluorescence. To “CCGGCTGATAACAGGTATTAATAGCTAAGATTACTATATCGACG” belongs -0.0157 log2 normalized fluorescence; to “CCGGCCGACACGTGTTATTAATAGCTAAGATTACTATATCGACG”, 0.999 log2 normalized fluorescence. In the case of “CCGGCTGAAGTTGTGTATTAATAGCTAAGATTACTATATCGACG” it was 0.0113 log2 normalized fluorescence; in that of “CCGGCCGACACGTCGTATTAATAGCTAAGATTACTATATCGACG”, 0.338 log2 normalized fluorescence. Consider “CCGGCTGAAACGTGGTCTTAATAGCTAAGATTACTATATCGACG”, for which the binding signal was 0.74 log2 normalized fluorescence. To “CCGGCTGAACACGTGTATTAATAGCTAAGATTACTATATCGACG” belongs 0.823 log2 normalized fluorescence. To “CCGGCTGAGCCAATGTATTAATAGCTAAGATTACTATATCGACG” belongs 0.00395 log2 normalized fluorescence; to “CCGGCTGCCACGACGTATTAATAGCTAAGATTACTATATCGACG”, 0.371 log2 normalized fluorescence. Consider “CCGGCTGACACGTGGCATTAATAGCTAAGATTACTATATCGACG”, for which the binding signal is 0.835 log2 normalized fluorescence. In the case of “CCGGCCGACACGTGATATTAATAGCTAAGATTACTATATCGACG” it was 0.927 log2 normalized fluorescence. Consider “CCGGCTGAGGGAGAGTATTAATAGCTAAGATTACTATATCGACG”, for which the binding signal is -0.0403 log2 normalized fluorescence.

Consider “CCGGCATTCACGTGGTATTAATAGCTAAGATTACTATATCGACG”, for which the binding signal was 0.958 log2 normalized fluorescence. To “CCGGCTTAATCGTGGTATTAATAGCTAAGATTACTATATCGACG” belongs 0.374 log2 normalized fluorescence. To “CCGGCACCCACGTGGTATTAATAGCTAAGATTACTATATCGACG” belongs 0.845 log2 normalized fluorescence. To “CCGGCTTACACGTGGTATTAATAGCTAAGATTACTATATCGACG” belongs 0.847 log2 normalized fluorescence; to “CCGGCTGAGTGATCGTATTAATAGCTAAGATTACTATATCGACG”, 0.194 log2 normalized fluorescence; to “CCGGCTGAGCCGCTGTATTAATAGCTAAGATTACTATATCGACG”, 0.0565 log2 normalized fluorescence.

For the sequence “CCGGCATACACGTGGTATTAATAGCTAAGATTACTATATCGACG”, the binding signal was 0.842 log2 normalized fluorescence. To “CCGGCTGATCCGCTGTATTAATAGCTAAGATTACTATATCGACG” belongs -0.0182 log2 normalized fluorescence; to “CCGGCTGAACCGATGTATTAATAGCTAAGATTACTATATCGACG”, 0.0618 log2 normalized fluorescence; to “CCGGCTGACACGTCTTATTAATAGCTAAGATTACTATATCGACG”, 0.308 log2 normalized fluorescence. To “CCGGCTGACTTCAGGTATTAATAGCTAAGATTACTATATCGACG” belongs 0.148 log2 normalized fluorescence; to “CCGGCTGACACGACATATTAATAGCTAAGATTACTATATCGACG”, 0.459 log2 normalized fluorescence. In the case of “CCGGCTGACGTTTGGTATTAATAGCTAAGATTACTATATCGACG” it was 0.243 log2 normalized fluorescence; in that of “CCGGCTGACCCGTGGTTTTAATAGCTAAGATTACTATATCGACG”, 0.466 log2 normalized fluorescence. On to “CCGGCTGACACGTGCATTTAATAGCTAAGATTACTATATCGACG”, for which the binding signal was 0.894 log2 normalized fluorescence.
